Measured values taken from the supplement of paper PMC10849652.
About 8,800 targets were measured; listed, in parts, are those with a hit and a random draw of the rest. About 0.5% of all pairs of compound and target were hits.

Assays:
Assay in all cases: log2 fold change, soluble protein after heating vs DMSO (PISA); higher = thermal stabilisation; K562 lysate, 10 uM; active = over 0.2 and 3.5 SD of the protein, either way, in both replicates (recomputed)
vemurafenib = compound: CCCS(=O)(=O)Nc1ccc(F)c(C(=O)c2c[nH]c3ncc(-c4ccc(Cl)cc4)cc23)c1F [vemurafenib]
Procedure, shortened: (§1)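 K562 pellets were dounce-homogenised in PBS pH 7.4 containing 1 mM MgCl2, and the crude extract, at 1 mg/mL protein, was exposed to 10 μM compound for 30 min. Aliquots were heated for 3 min across 48°C-58°C, pooled, brought to 0.5% NP-40 at 4°C and spun at 21,000xg for 90 min, with the supernatant taken as soluble protein. TMTpro 16plex LC-MS/MS with equalised channel sums quantified that protein. Values are log-two fold changes in thermal stability relative to solvent controls, taken from duplicates.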

[1] = compound: CCCS(=O)(=O)Nc1ccc(F)c(C(=O)c2c[nH]c3ncc(Cl)cc23)c1F
Procedure, shortened: as §1

barasertib = compound: CCN(CCCOc1ccc2c(Nc3cc(CC(=O)Nc4cccc(F)c4)[nH]n3)ncnc2c1)CCOP(=O)(O)O [barasertib]
Procedure, shortened: as §1

[2] = compound: CC[C@@H]1C(=O)N(C)c2cnc(Nc3ccc(C(=O)NC4CCN(C)CC4)cc3OC)nc2N1C1CCCC1
Procedure, shortened: as §1

volasertib = compound: CC[C@@H]1C(=O)N(C)c2cnc(Nc3ccc(C(=O)N[C@H]4CC[C@H](N5CCN(CC6CC6)CC5)CC4)cc3OC)nc2N1C(C)C [volasertib]
Procedure, shortened: as §1

[3] = compound: CCn1c(C(=O)N(C2CC2)C2CC2)cc2c3c(ncn3C)c(Nc3cc(C)n(C)n3)nc21
Procedure, shortened: as §1

[4] = compound: CCn1cc(-c2ccnc3[nH]c(-c4cccc(CN(C)C)c4)cc23)c(-c2ccc(NC(=O)N(C)C)cc2)n1
Procedure, shortened: as §1

[5] = compound: CN1CCC(CNc2ccc3ncc(-c4cccc(OC(F)(F)F)c4)n3n2)CC1
Procedure, shortened: as §1

saracatinib = compound: CN1CCN(CCOc2cc(OC3CCOCC3)c3c(Nc4c(Cl)ccc5c4OCO5)ncnc3c2)CC1 [saracatinib]
Procedure, shortened: as §1

sotrastaurin = compound: CN1CCN(c2nc(C3=C(c4c[nH]c5ccccc45)C(=O)NC3=O)c3ccccc3n2)CC1 [sotrastaurin]
Procedure, shortened: as §1

alvocidib = compound: CN1CC[C@H](c2c(O)cc(O)c3c(=O)cc(-c4ccccc4Cl)oc23)[C@H](O)C1 [alvocidib]
Procedure, shortened: as §1

Tubastatin A = compound: CN1CCc2c(c3ccccc3n2Cc2ccc(C(=O)NO)cc2)C1 [Tubastatin A]
Procedure, shortened: as §1

[6] = compound: CNC(=O)C1=CC=CC=C1NC2=NC(=NC=C2Cl)NC3=C(C=C(C=C3)N4CCOCC4)OC
Procedure, shortened: as §1

defactinib = compound: CNC(=O)c1ccc(Nc2ncc(C(F)(F)F)c(NCc3nccnc3N(C)S(C)(=O)=O)n2)cc1 [defactinib]
Procedure, shortened: as §1

[7] = compound: CNc1nc(-c2ccc3c(N)n[nH]c3c2)cc(N2C[C@@H](C(=O)NC3CCCCC3)CC[C@H]2C)n1
Procedure, shortened: as §1

encorafenib = compound: COC(=O)N[C@@H](C)CNc1nccc(-c2cn(C(C)C)nc2-c2cc(Cl)cc(NS(C)(=O)=O)c2F)n1 [encorafenib]
Procedure, shortened: as §1

[8] = compound: COC(=O)[C@H](CCSC)NC(=O)C1=C(C=C(C=C1)NC[C@H](CS)N)C2=CC=CC=C2
Procedure, shortened: as §1

alisertib = compound: COc1cc(Nc2ncc3c(n2)-c2ccc(Cl)cc2C(c2c(F)cccc2OC)=NC3)ccc1C(=O)O [alisertib]
Procedure, shortened: as §1

[9] = compound: COc1cc2nc(-c3cc(F)ccc3O)nc(N[C@@H]3CNC[C@H]3C(C)(C)O)c2cc1OC
Procedure, shortened: as §1

gefitinib = compound: COc1cc2ncnc(Nc3ccc(F)c(Cl)c3)c2cc1OCCCN1CCOCC1 [gefitinib]
Procedure, shortened: as §1

Measured: log2 fold change

ENO2 (UniProt P09104)
Sequence of UniProt P09104 (P09104 whole entry, looked up): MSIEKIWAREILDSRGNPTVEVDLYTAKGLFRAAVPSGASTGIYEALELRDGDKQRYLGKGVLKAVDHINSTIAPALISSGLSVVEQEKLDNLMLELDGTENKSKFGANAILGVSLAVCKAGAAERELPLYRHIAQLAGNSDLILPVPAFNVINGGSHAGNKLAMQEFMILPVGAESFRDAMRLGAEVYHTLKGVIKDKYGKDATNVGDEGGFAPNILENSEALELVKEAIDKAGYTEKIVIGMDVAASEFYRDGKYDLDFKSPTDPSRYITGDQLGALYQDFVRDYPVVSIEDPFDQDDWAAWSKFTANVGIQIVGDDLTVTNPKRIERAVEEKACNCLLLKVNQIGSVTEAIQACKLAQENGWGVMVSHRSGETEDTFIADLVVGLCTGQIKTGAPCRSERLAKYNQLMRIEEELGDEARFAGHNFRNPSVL
active: [5] 0.319 | alvocidib -0.279
inactive: vemurafenib 0.05 | [1] 0.008 | barasertib -0.132 | [2] 0.044 | volasertib 0.046 | [3] -0.069 | [4] -0.231 | saracatinib 0.06 | sotrastaurin 0.034 | Tubastatin A 0.024 | [6] -0.018 | defactinib -0.007 | [7] 0.073 | encorafenib 0.032 | [8] 0.086 | alisertib -0.025 | [9] -0.014 | gefitinib -0.021

FYB1 isoform 3 (UniProt O15117)
Sequence of UniProt O15117 (O15117 whole entry, looked up): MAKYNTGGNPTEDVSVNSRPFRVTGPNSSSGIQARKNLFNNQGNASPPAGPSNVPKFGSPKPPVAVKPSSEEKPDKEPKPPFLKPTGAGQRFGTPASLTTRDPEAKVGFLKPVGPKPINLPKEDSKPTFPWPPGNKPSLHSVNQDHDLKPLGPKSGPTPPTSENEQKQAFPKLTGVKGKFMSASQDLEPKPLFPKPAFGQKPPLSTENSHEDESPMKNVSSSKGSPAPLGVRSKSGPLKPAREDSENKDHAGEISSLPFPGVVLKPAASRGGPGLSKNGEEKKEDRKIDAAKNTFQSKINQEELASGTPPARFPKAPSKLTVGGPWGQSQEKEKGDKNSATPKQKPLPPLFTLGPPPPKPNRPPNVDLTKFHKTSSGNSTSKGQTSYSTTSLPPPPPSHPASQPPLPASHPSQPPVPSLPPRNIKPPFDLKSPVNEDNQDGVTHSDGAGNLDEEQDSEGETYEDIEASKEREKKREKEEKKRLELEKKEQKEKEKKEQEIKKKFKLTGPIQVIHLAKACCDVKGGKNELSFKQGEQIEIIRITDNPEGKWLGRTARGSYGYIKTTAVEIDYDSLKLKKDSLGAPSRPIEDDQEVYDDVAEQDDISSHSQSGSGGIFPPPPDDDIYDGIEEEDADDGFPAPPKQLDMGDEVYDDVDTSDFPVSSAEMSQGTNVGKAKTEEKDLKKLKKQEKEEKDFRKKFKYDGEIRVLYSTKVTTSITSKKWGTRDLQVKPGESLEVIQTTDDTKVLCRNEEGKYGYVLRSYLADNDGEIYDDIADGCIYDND
inactive: vemurafenib -0.056 | [1] -0.011 | barasertib -0.003 | [2] 0.043 | volasertib -0.026 | [3] -0.018 | [4] 0.072 | [5] -0.101 | saracatinib 0.007 | sotrastaurin 0.008 | alvocidib -0.012 | Tubastatin A -0.001 | [6] 0.013 | defactinib 0.033 | [7] 0.065 | encorafenib -0.005 | [8] -0.035 | alisertib -0.012 | [9] -0.014 | gefitinib -0.029

FANCD2 isoform 1 (UniProt Q9BXW9)
Sequence of UniProt Q9BXW9 (Q9BXW9 whole entry, looked up): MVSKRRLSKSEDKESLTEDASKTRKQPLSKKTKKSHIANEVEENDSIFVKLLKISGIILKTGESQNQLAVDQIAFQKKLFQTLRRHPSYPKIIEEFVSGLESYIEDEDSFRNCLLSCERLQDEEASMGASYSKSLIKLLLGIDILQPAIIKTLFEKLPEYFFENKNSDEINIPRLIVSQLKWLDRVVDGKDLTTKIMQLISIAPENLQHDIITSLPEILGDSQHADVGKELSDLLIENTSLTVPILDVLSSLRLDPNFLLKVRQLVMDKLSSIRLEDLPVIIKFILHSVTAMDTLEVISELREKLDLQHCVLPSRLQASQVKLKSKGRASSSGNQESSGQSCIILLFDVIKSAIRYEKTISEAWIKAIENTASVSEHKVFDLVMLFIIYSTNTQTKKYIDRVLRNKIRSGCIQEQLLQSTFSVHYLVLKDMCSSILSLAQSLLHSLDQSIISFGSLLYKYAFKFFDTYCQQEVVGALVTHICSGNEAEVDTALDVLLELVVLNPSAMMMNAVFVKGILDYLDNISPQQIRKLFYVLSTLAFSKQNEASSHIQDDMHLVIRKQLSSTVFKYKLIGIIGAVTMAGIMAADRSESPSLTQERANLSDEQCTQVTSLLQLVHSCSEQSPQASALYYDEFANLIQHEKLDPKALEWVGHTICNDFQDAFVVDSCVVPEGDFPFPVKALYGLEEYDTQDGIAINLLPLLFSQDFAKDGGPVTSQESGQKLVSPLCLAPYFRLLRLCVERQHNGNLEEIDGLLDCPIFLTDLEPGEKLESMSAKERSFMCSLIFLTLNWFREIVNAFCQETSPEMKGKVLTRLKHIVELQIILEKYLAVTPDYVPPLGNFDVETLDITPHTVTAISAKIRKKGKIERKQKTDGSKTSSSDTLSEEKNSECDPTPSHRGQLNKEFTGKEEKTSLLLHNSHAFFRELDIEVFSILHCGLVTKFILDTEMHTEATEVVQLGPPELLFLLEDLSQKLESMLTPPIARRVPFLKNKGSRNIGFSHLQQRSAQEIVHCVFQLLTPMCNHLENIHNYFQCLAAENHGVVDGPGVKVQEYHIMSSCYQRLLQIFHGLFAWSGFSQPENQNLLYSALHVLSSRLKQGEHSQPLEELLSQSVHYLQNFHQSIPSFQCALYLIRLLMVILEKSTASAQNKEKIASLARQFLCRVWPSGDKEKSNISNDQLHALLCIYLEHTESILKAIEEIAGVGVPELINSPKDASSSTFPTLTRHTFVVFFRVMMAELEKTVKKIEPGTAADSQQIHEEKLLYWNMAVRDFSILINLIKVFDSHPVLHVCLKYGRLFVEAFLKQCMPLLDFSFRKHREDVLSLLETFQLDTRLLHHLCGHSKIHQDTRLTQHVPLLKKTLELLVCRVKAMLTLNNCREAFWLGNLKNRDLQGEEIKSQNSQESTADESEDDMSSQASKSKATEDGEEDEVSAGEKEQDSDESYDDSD
inactive: vemurafenib 0.067 | [1] 0.053 | barasertib 0.04 | [2] 0.14 | volasertib -0.045 | [3] 0.017 | [4] -0.135 | [5] 0.02 | saracatinib 0.016 | sotrastaurin -0.029 | alvocidib 0 | Tubastatin A -0.082 | [6] -0.001 | defactinib -0.044 | [7] 0.147 | encorafenib -0.059 | [8] 0.096 | alisertib 0.001 | [9] 0.023 | gefitinib 0.009

FADS3 (UniProt Q9Y5Q0)
Sequence of UniProt Q9Y5Q0 (Q9Y5Q0 whole entry, looked up): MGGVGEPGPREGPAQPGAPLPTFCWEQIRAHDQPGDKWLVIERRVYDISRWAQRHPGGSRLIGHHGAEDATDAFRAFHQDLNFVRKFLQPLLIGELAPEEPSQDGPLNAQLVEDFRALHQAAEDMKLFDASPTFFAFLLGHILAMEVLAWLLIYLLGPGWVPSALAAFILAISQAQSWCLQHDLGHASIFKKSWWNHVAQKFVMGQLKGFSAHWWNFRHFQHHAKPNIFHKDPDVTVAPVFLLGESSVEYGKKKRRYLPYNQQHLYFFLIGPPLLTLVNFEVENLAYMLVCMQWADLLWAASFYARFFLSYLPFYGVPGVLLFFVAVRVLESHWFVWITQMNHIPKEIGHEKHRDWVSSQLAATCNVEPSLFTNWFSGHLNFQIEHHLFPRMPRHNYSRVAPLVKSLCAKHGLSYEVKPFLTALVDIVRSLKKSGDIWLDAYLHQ
active: [4] -0.957
inactive: vemurafenib 0.066 | [1] 0.149 | barasertib 0 | [2] 0.119 | volasertib -0.103 | [3] 0.023 | [5] 0.343 | saracatinib 0.152 | sotrastaurin -0.057 | alvocidib -0.051 | Tubastatin A 0.1 | [6] -0.047 | defactinib 0.198 | [7] -0.08 | encorafenib 0.097 | [8] 0.096 | alisertib 0 | [9] 0 | gefitinib 0.063

FNBP1L (UniProt Q5T0N5)
Sequence of UniProt Q5T0N5 (Q5T0N5 whole entry, looked up): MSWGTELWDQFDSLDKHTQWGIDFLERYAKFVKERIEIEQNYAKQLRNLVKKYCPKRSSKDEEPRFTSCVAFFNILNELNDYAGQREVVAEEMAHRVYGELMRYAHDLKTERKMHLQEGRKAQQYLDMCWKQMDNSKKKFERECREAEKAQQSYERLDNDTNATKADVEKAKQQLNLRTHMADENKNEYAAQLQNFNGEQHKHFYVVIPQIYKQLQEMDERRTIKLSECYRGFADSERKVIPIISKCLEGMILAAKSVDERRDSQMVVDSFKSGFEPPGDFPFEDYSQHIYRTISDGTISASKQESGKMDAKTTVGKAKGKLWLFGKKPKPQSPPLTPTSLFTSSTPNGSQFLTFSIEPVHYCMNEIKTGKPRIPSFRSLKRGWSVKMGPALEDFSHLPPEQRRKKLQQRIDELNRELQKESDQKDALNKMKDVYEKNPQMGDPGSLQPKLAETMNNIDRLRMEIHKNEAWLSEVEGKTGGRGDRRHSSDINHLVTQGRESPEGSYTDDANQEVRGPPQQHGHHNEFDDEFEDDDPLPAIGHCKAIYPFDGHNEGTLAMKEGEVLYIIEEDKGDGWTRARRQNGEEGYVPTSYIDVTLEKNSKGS
inactive: vemurafenib 0.003 | [1] 0.029 | barasertib 0.167 | [2] -0.085 | volasertib -0.068 | [3] -0.013 | [4] -0.024 | [5] -0.019 | saracatinib -0.013 | sotrastaurin 0.048 | alvocidib 0.04 | Tubastatin A -0.043 | [6] 0.023 | defactinib -0.066 | encorafenib 0.045 | [8] 0.034 | alisertib 0.005 | [9] -0.015 | gefitinib 0.099
active: [7] 0.357

FECH isoform 2 (UniProt P22830)
Sequence of UniProt P22830 (P22830 whole entry, looked up): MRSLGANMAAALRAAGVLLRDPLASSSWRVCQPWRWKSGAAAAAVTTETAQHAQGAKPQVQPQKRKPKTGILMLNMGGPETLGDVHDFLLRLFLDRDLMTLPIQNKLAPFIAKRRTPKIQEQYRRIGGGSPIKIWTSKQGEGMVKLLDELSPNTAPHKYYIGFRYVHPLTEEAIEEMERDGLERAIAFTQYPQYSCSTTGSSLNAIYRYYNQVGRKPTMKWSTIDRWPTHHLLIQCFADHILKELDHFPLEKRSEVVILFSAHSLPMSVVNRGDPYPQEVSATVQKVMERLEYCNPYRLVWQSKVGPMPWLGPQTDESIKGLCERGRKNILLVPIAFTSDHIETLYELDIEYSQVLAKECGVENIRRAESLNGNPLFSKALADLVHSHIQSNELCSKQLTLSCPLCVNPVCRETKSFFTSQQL
active: [1] -0.891
inactive: vemurafenib 0.363 | barasertib -0.082 | [2] 0.477 | volasertib 0.078 | [3] -0.03 | [4] 0.128 | [5] 0.699 | saracatinib -0.287 | sotrastaurin 0.014 | alvocidib 0.028 | Tubastatin A -0.123 | [6] 0.485 | defactinib -0.056 | [7] 0.664 | encorafenib -0.064 | [8] -0.091 | alisertib -0.191 | [9] 0.225 | gefitinib 0.503

DST (UniProt Q03001)
inactive: vemurafenib 0.23 | [1] 0.021 | barasertib 0.083 | [2] 0.021 | volasertib -0.045 | [3] -0.073 | [4] -0.174 | [5] 0.076 | saracatinib 0.052 | sotrastaurin -0.024 | alvocidib -0.047 | Tubastatin A 0.033 | [6] -0.003 | defactinib -0.094 | [7] 0.114 | encorafenib 0.018 | [8] 0.048 | alisertib 0.003 | [9] 0.033 | gefitinib 0.046

EEF1A1, A0A087WVQ9
inactive: vemurafenib 0.011 | [1] 0.047 | barasertib -0.069 | [2] 0.027 | volasertib -0.003 | [3] -0.026 | [4] -0.016 | [5] -0.12 | saracatinib 0.077 | sotrastaurin 0.013 | alvocidib -0.005 | Tubastatin A -0.102 | [6] 0.042 | defactinib 0.062 | [7] 0.071 | encorafenib 0.011 | [8] 0.115 | alisertib -0.073 | [9] 0.026 | gefitinib -0.054
